# From the OligoGym collection
# Biological target: CXCL1
# Experiment: pooled miR-30 sensor sort-seq; sequence = guide strand
# Settings: shRNA
# Further: reference of the scale not given here.
row,Sequence,sensor-assay potency score (higher = more potent)
1,TTGAGGCAAGCTTTCCGCCCAT,-0.645
2,TTAACTATGGGGGATGCAGGAT,-1.04
3,TCGATGATTTTCTTAACTATGG,-1.57
4,TAACTATGGGGGATGCAGGATT,-1.31
5,ACACTTTGGATGTTCTTGGGGT,-0.0598
6,TGATTTTCTTAACTATGGGGGA,-0.639

# Biological target: CXCL3
# Experiment: as above
# Settings: shRNA
row,Sequence,sensor-assay potency score (higher = more potent)
1,TTGTTCAGTATCTTTTCGATGA,-0.149
2,TAGTCAAACACATTAAGTCCTT,-0.625
3,TGCAGTGTCTGCAAGCACTGGC,0.137
4,TTTGATGAAACACACTCACATC,-1.05
5,TTCGATGATTTTCTGAACCATG,-0.954
6,TGAGACAAGCTTTCTTCCCATT,-1.23
7,ATGATTTTCTGAACCATGGGGG,-0.165
8,TTGAGACAAGCTTTCTTCCCAT,0.654
9,TTTCTTCCCATTCTTGAGTGTG,-0.403
10,TAAATAATCAGGACTGAGCTAT,-0.218
11,TACATAAATAAGTAGAACCCTC,-0.724
12,TAAATAAGTAGAACCCTCGTAA,-0.0177

# Biological target: CXorf40A
# Experiment: as above
# Settings: shRNA
row,Sequence,sensor-assay potency score (higher = more potent)
1,TCCACCAGCAGCTCCCGCCAGG,-1.9
2,TTGGTCAGTACAGCTTGATTTT,-1.4
3,TACAGCTTGATTTTCTAGTTCC,0.219
4,TTCAGGTTGGTCAGTACAGCTT,-0.578
5,TCAGTACAGCTTGATTTTCTAG,-0.864
6,TCAGGTTGGTCAGTACAGCTTG,0.439

# Biological target: CXorf41
# Experiment: as above
# Settings: shRNA
row,Sequence,sensor-assay potency score (higher = more potent)
1,TAACTGAAGAAACACTCTCAAA,-1.54
2,TATCATCATATTCTGCTCCTTC,0.467
3,TTGAGCTCTTCTATTTGGGGTG,0.00833
4,TAGTTCACTGCAACAACCTGTT,-0.276
5,TAACATCCCACATATCATCATA,-1.24
6,TTATCAACAGCTTCTTCTGAGG,-1.2
7,TAACTCTCTTTTCATAGTCATA,-1.66
8,TTCTTCAGGATTAAGTAGCTTA,0.137
9,TTTATTACCTGTATATTCCAGA,0.269
10,TATATCTTCAGTTCCCACCTGC,0.748
11,TTAGCCACTAGTTCACTGCAAC,-0.799
12,TTCAATTATGTAATTGACCATG,-1.17

# Biological target: CXorf56
# Experiment: as above
# Settings: shRNA
row,Sequence,sensor-assay potency score (higher = more potent)
1,TTTCTGAGTATATATGTTCGTT,-0.396
2,TACTGCTCCATCCACAATGAAG,-1.81
3,TATGAGTCAGCAACTTCCCTAG,0.0765
4,TTCTGAGTATATATGTTCGTTT,-0.865
